A selection: hits, their analogues and other compounds. The true share with any hit is near 1.2%.
Platelet DG rel: inhibitors of platelet dense granule secretion, primary screen, cell-based, MLPCN, human platelets; inhibition, %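 (compounds screened at 7.5 µM in platelet-rich plasma)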; actives 0.22% (n = 300,000); AID 1663, 2009; human platelet-rich plasma, SFLLRN dense granule ATP release, luminescence;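 active = mean replicate score, as percent of positive control, at or above 50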
GRK2 aptamer HTS: compounds blocking aptamer binding on GRK2 – biochemical, human GRK2, bead flow cytometry, HTS, primary screen | actives 0.59% (n = 330,000) | FAM-aptamer displacement from GRK2 | inhibition of aptamer binding, % at 10 µM | AID 488847, 2010;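 active = inhibition of aptamer binding above 40%, roughly 3 SD of noise, on plates passing a quality check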;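 also: median bead fluorescence of bound FAM aptamer so fluorescent compounds give negative values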
Target sequence (P25098 whole entry, looked up): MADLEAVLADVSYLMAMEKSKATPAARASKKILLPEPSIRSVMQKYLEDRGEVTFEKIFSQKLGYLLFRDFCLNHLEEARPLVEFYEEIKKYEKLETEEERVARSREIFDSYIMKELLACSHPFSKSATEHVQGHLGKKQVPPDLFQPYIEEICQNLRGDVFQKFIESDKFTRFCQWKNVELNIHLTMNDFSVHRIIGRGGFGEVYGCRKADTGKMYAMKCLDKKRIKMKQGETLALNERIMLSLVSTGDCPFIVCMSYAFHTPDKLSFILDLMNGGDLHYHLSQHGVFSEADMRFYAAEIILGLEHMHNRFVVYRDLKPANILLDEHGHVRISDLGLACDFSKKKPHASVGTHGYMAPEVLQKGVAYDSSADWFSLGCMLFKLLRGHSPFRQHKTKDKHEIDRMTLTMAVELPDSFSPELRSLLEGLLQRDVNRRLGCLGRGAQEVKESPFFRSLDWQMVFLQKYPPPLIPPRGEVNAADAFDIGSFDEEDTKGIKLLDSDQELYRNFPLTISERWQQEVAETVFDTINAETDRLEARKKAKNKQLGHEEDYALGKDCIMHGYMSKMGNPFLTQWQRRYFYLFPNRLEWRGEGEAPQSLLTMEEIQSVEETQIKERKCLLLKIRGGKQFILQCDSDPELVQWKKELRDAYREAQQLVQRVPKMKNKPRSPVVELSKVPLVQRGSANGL
beta cell repl: inducers of MIN6 beta-cell proliferation, primary screen, ATP luminescence, uHTS | proliferation, % at 10 µM | actives 0.29% (n = 330,000) | MIN6 cells proliferation, ATPlite luminescence, 48 h; cells starved in 0.2% serum; 100% = growth in 10% serum;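 active = compounds whose signal lies at least 3.5 SD above the mean of all wells on their plate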;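 also: 0% = DMSO-treated cells in low-serum medium and 100% = 10% serum control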
NTR1 ag: agonists of human NTR1, primary screen, imaging, U2OS cells, beta-arrestin-GFP, high content | activation, % at 20 µM | actives 0.17% (n = 330,000) | NTR1-U2OS beta-arrestin-GFP spot imaging, agonist mode | AID 493036, 2011;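 active = activation at or above 40% of the spot to cytoplasm intensity ratio, with at least 20 cells analyzed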;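 also: 0% = DMSO without peptide and 100% = 100 nM NTR1 peptide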
The depositor's hits bear a star; nt = not tested or not shown.

SMILES | Platelet DG rel | GRK2 aptamer HTS | beta cell repl | NTR1 ag
COc1ccc(NS(=O)(=O)c2ccc3oc(SC4CCOC4=O)nc3c2)cc1 (configuration not stated) | 1 | 5 | -3 | 68*
COc1ccc(CCNC(=S)Nc2ccccc2)cc1 | 2 | 1 | -6 | 3
Cc1ccccc1/C=C1\CCCc2ccccc2C1=O | -3 | 0 | 0 | 2
COCCn1c(N)c(N(Cc2ccccc2)C(=O)COc2ccccc2F)c(=O)[nH]c1=O | nt | 0 | 0 | 0
CCCn1cc(SCC(=O)NCc2ccco2)c2ccccc21 | -4 | 0 | -1 | 0
N#CC(C#N)=Cc1ccc(-c2ccc(S(=O)(=O)N=C(N)N)cc2)o1 | 8 | 100* | 0 | -2
COc1ccc(-c2coc3c(CN4CCCCC4)c(O)c(CN4CCCCC4)c(O)c3c2=O)cc1 | -5 | 100* | -4 | -1
COc1cccc(/C=N/NC(=O)CNC(=O)/C=C\c2ccccc2)c1O | -3 | 5 | -4 | 62*
COc1cccc(-c2nc(-c3ccc(C(=O)O)cc3)no2)c1 | 50* | 0 | -1 | -1
O=C(NNC(=O)c1cc2ccccc2oc1=O)c1ccccc1[N+](=O)[O-] | 1 | 4 | 1 | 0
CC(C)(C)C(CO)NC(=O)c1ccc[nH]1 (configuration not stated) | nt | 4 | -1 | -1
CCN(CC)c1ccc(/C=N/NC(=O)c2ccoc2C)cc1 | 67* | 2 | -3 | 2
CCCN(CC(=O)Nc1cc(Cl)ccc1Cl)C(=O)c1ccc2n[nH]nc2c1 | nt | 0 | 0 | -1
COc1ccc(-c2cc(-c3ccc(C)cc3)n[nH]2)c(O)c1 | 17 | 0 | -4 | 11
Cc1ccccc1C(=O)N1CCN(c2ccccn2)CC1 | 1 | 45* | -5 | 3
CCOC(=O)c1sc(NC(=O)CCN2CCN(CC)CC2)c(C(=O)OCC)c1C | -3 | 0 | -6 | 0
COc1ccc(-n2nc(C(=O)NCC(=O)NCCN(C)C)c3ccccc3c2=O)c(OC)c1 | -5 | 0 | -1 | -1
O=C(NCC(=O)N1CC(O)CC1C(=O)N1CC(O)CC1C(=O)OCc1ccccc1)OCc1ccccc1 (configuration not stated) | 0 | 0 | -2 | -1
COc1cccc(C(=O)OCC(=O)NCC2CCCO2)c1 (configuration not stated) | nt | 1 | -3 | 3
CC1CC(C)CN(c2nc(N(C)c3ccccc3)nc(N)c2[N+](=O)[O-])C1 (configuration not stated) | -7 | 2 | -5 | 32
CN(C)CCOC(=O)C1(c2ccccc2)CCCC1 | 66* | 1 | -1 | 1
O=C(NCCOc1ccccc1)C1CCC(=O)N(CCc2ccc(Cl)cc2)C1 (configuration not stated) | 14 | 0 | -5 | 1
COc1ccccc1C(=O)Nc1c[nH]c(=O)[nH]c1=O | 96* | 1 | 1 | 0
CCOc1ccc2nc(NC(=O)COC)sc2c1 | 2 | 3 | 1 | 0
Cc1csc(NC(=O)c2cn3ccccc3n2)n1 | 57* | 0 | -5 | 0
SMILES | Platelet DG rel | GRK2 aptamer HTS | beta cell repl | NTR1 ag
COCCN(C(=O)COC(=O)CCc1nc2ccccc2s1)c1c(N)n(Cc2ccccc2)c(=O)[nH]c1=O | 52* | 1 | -2 | 0
CCCCc1nc(SCC(=O)N2CCCCC2)c2c(=O)n(C)c(=O)n(C)c2n1 | 4 | 2 | -3 | 5
O=C(Nc1ccccc1)c1c2c(nc3ccccc13)CCCC2 | 1 | 0 | -2 | 2
Cc1ccc(CNC(=S)Nc2ccc(C)c([N+](=O)[O-])c2)cc1 | 0 | 50* | 0 | 7
CC(Sc1ccc(S(=O)(=O)N2CCOCC2)cn1)c1ccccc1Cl (configuration not stated) | nt | 0 | -6 | 3
COc1cc(Cl)ccc1OCc1cc(C(=O)NC2CCc3ccccc32)no1 (configuration not stated) | 15 | 0 | -5 | 2
COC(=O)c1ccc(/C=N/Nc2nc3ccccc3[nH]2)cc1 | 7 | 0 | -4 | 0
Cc1ccc(S(=O)(=O)c2cc3ccccc3oc2=Nc2ccc3c(c2)OCCO3)cc1 | 3 | 0 | 0.0* | 0
CCOc1ccccc1C(=O)Nc1c[nH]c(=O)[nH]c1=O | 88* | 0 | -1 | 0
C=CCOC(=O)/C=C/C(=O)NC(N)=O | 9 | 0 | 11* | -2
COCCNC(=O)c1noc2c1CCc1cc(OC)ccc1-2 | -17 | 0 | 0 | 0
CC1C(=O)C(C)C(c2cc(Cl)ccc2O)NC1c1cc(Cl)ccc1O (configuration not stated) | 3 | 0 | -5 | 60*
CCCCOc1ccc(C2OC34CCCCC3C(C#N)(C#N)C2(C#N)C(=N)O4)cc1 (configuration not stated) | 3 | 5 | 9.8* | -1
COC(=O)c1c(NC(=O)C2CC(=O)NN2Cc2ccccc2)sc(C)c1C (configuration not stated) | 60* | 3 | 1 | 2
CCc1ccc2c(c1)cc(CN(Cc1ccco1)C(C)=O)c1nnnn12 | -6 | 3 | 11* | 3
O=C(CN(Cc1ccc(F)cc1)S(=O)(=O)c1ccc(S(=O)(=O)N2CCOCC2)cc1)Nc1ccccc1 | -7 | 0 | 0 | 2
Cc1ccc2nc(-c3ccccn3)[nH]c2c1 | 58* | 0 | -4 | 1
CCOC(=O)c1c(S(=O)(=O)NCC(=O)Nc2cc(C)ccc2OC)c(C)n(C)c1C | 3 | 2 | 2 | 0
O=c1c(-c2ccc(Br)cc2)coc2c(CN3CCCCC3)c(O)ccc12 | -2 | nt | 2 | -1
O=C(c1cn(-c2ccccc2)nc1-c1ccc(Br)cc1)N1CCOCC1 | -3 | 0 | 0 | 0
COC(=O)c1ccc(CSc2nnnn2C)o1 | -1 | 0 | -1 | -2
Cc1cc(O)c2c(c1O)C(=O)[C@]13C(=C2O)C(=O)[C@@H]2[C@@H](O)[C@H]1[C@@H]1[C@H](O)[C@H]3C(=O)C3=C(O)c4c(O)cc(C)c(O)c4C(=O)[C@]312 | nt | 72* | -6 | 7
CC1CCC2C(=O)N(c3ccc(C(=O)NCc4ccccc4)cc3)C(=O)C2C1 (configuration not stated) | 4 | 0 | 0 | 1
Cc1cc2cc(CNC(=O)c3cc4ccccc4o3)ccc2n1C | -5 | 87* | 0 | -6
O=C(/C=C/Nc1ccc(Oc2ccccc2)cc1)c1ccco1 | 53* | 0 | -5 | 7
Fc1cnc(Cl)nc1NC1CCCCC1 | -6 | 1 | 0 | -1
O=C(CN1CCN(c2ccccc2)CC1)N1N=CCC1c1ccccc1 (configuration not stated) | 78* | 1 | 4 | 0
